# Screens (PubChem BioAssay)
# SW480 rerep – inducers of DNA re-replication in SW480 colon cancer cells; hit rate 1.8% among 340,000; AID 624297; SW480 DNA re-replication, Hoechst DNA content imaging, 48 h; Potency, µM (series often up to 46.1 µM), inactives show top-dose re-replication activation, hits mostly activators; further: % of control where 0% means no effect; nearly all actives have a fitted effect of over 55% in size
#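 Compounds, transferred as 23 nL by pin tool, were incubated with cells for 48 hr; DNA content per nucleus was then quantified by Hoechst staining and fluorescence plate imaging.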
# RGS4 inhibitor – human RGS4 inhibition | Potency, µM (series often up to 114 µM), for the others: top-dose activity change, negative = inhibition, most hits filed as inhibitors | AID 504845 | hit rate 0.039% among 390,000 | Transcreener GDP fluorescence polarization, RGS4-accelerated GTP hydrolysis | P49798; further: on the % scale 0 is the no-effect control and ±100 the full control effect; nearly all actives have a fitted effect of over 75% in size
# Target sequence (P49798 whole entry, looked up): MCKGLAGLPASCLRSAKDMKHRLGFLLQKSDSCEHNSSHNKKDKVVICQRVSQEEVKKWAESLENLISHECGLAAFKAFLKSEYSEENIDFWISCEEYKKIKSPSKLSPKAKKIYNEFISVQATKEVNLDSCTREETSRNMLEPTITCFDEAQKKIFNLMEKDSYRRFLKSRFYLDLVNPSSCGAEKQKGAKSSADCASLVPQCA
#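 MLSMR compounds (23 nl, pin-transferred) preincubated 10 min at room temperature with a 500nM (2x) first reagent, then RGS4 at 900nM (2x) plus Transcreener GDP mix added; fluorescence polarization (620/688 nm) read before and after 90 min at 30 °C.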
# PTAP TSG101 blk – blocks PTAP/TSG101 interaction to inhibit HIV-1 budding | 340,000 tested, under 10 active | Q99816 | Fluorescence polarization, FITC-PTAP peptide / Tsg101 binding | Potency, µM (doses to about 115 µM), for inactives: top-dose activity change, negative = inhibition, most hits filed as inhibitors | AID 493005; active means well fitted inhibition curve with a large enough effect in the main read-out, with a control signal flat, not every such curve was filed as active; inconclusive means small, poorly fitted or top-dose-only effect, or effect the other way, or a change in a side signal; inactive means no such curve, though single readings can be large or run the other way; further: % of control where 0% means no effect
# Target sequence (Q99816 whole entry, looked up): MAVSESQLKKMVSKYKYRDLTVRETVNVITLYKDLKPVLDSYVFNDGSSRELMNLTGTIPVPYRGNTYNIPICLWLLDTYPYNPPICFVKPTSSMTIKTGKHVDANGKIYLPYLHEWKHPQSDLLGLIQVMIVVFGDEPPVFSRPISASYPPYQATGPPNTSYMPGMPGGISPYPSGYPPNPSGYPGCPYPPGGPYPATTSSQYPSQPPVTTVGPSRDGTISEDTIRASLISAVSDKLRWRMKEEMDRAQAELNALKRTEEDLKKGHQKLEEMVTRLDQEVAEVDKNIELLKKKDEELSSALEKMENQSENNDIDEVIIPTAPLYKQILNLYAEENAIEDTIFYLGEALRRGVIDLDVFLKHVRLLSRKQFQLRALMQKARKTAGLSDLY
#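 Tsg101 binding domain (10 uM final) was mixed with compound and a FITC-labeled PTAP peptide (50 nM final) in HEPES pH 7.5 buffer with NaCl, Tween 20, EDTA and TCEP; fluorescence polarization was read after 20 min at r.t.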
# KB-V1 cytotox – kills drug-selected multidrug resistant KB-V1 cells; KB-V1 MDR cells viability, CellTiter-Glo, 72 h; Potency, µM (doses to about 46.1 µM), hits mostly cytotoxic; hit rate 3.4% among 400,000; further: on the % scale 0 is the no-effect control and ±100 the full control effect; nearly all actives have a fitted effect of over 60% in size
#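 KB-V1, DMEM (no phenol red) + 10% FBS; cpd pin-transferred, titration series; 72 h, 37 degrees C; CellTiter-Glo, luminescence. Data normalized, curve-fit.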
# MCF10A rerep – inducers of DNA re-replication in MCF 10A breast cells; MCF 10A DNA re-replication, Hoechst nuclear intensity, 48 h; Potency, µM (doses to about 46.1 µM), for inactives: at the top dose activity, positive = re-replication, hits mostly activators; hit rate 2.9% among 350,000; AID 624296; further: % of control where 0% means no effect; nearly all actives have a fitted effect of over 50% in size
# KB-3-1 cytotox – KB-3-1 parental cell cytotoxicity. KB-3-1 viability, CellTiter-Glo ATP luminescence, 72 h. Potency, µM (doses to about 46.1 µM), actives largely listed as cytotoxic. hit rate 1.4% among 400,000. AID 1347075; further: on the % scale 0 is the no-effect control and ±100 the full control effect; nearly all actives have a fitted effect of over 60% in size
#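 Screening of KB-3-1 cells (DMEM, 10% FBS, phenol-red free) ran from lowest to highest compound concentration; after 72 h at 37 °C viability was read luminescently and curves fitted.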
# Numbers without * were called inactive; i = inactive; ? = inconclusive; . = not tested or not shown; [ ] = remark or other dose. Shown are actives, neighbours in structure and some others; about 6.6% of the full set was active somewhere. Unless noted, the call rests on the fitted dose curve; in most records, active means well fitted curve in the direction sought with a large enough effect; inconclusive means small, poorly fitted or top-dose-only effect, or another doubt; inactive means no such curve, though single readings can be large; an effect the other way counts as inactive or inconclusive. Potency means the concentration at half of the fitted maximal effect.
SMILES,SW480 rerep,RGS4 inhibitor,PTAP TSG101 blk,KB-V1 cytotox,MCF10A rerep,KB-3-1 cytotox
C=CCn1c(=O)c(C(=O)Nc2ccccc2O)c(O)c2ccccc21,0.4%,-10.3%,-6.3%,i,19.8%,i
CCN1CCN(c2nc3c(c(=O)[nH]c(=O)n3C)n2CCSc2nc3ccccc3s2)CC1,-1.7%,-5.2%,-8.2%,i,-4.6%,i
Cc1cc2ncn(/N=C/c3ccc([N+](=O)[O-])o3)c2cc1C,20.6µM*,9.4%,-0.2%,?,20.6µM*,i
Cc1ccnc(SCC(=O)Nc2sc3c(c2C#N)CCC(C(C)(C)C)C3)n1 (centres undefined),-0.8%,2.1%,-4.2%,13µM*,?,?
CC(C)CC(=O)NC(=S)Nc1cc(C(F)(F)F)ccc1N1CCOCC1,?,17.0%,-1.9%,18.4µM*,1.8%,i
O=C(COC(=O)/C=C/C(=O)OCC(=O)NC12CC3CC(CC(C3)C1)C2)NC12CC3CC(CC(C3)C1)C2,18.4µM*,-22.9%,-1.0%,i,5.17µM*,?
O=C(CC(NC(=O)c1ccccc1Cl)c1ccccc1)NCCc1ccc(Cl)cc1 (centres undefined),-3.1%,-22.8%,1.5%,8.2µM*,3.6%,i
Cn1cccc1C(=O)NC(=O)COC(=O)c1ccc(S(C)(=O)=O)c([N+](=O)[O-])c1,16.4µM*,-2.9%,2.8%,?,5.8µM*,?
CC(C)n1c(SCC(=O)Nc2nc3ccccc3s2)nc2c1c(=O)n(C)c(=O)n2C,?,3.2%,-5.7%,i,?,i
COc1ccc(NC(=O)c2cc(S(=O)(=O)Nc3ccc(OC)cc3)cs2)cc1,-13.1%,-6.4%,-3.7%,20.6µM*,3.2%,i
Cc1nc(-c2ccc(C)c(S(=O)(=O)N3CCC(C(=O)NCc4ccc(F)cc4)CC3)c2)no1,.,8.1%,.,i,.,i
CC(=O)Nc1ccc(S(=O)(=O)N2CCCC2)cc1,-9.5%,-2.8%,0.2%,i,-1.2%,i
N#Cc1cc2c(nc1SCC(=O)NCc1ccc3c(c1)OCO3)CCCCC2,-0.6%,16.0%,.,13µM*,?,i
CCN(CC)CC(C)CNC(=O)c1cc(-c2ccc(Br)s2)nc2ccccc12 (centres undefined),.,-7.8%,.,?,.,?
O=Cc1c(Cl)nc2ccccn2c1=O,?,3.3%,-3.5%,?,25.9µM*,i
O=C(CSc1nccn1-c1cccc(Cl)c1)Nc1cccc2ccccc12,.,-28.1%,.,.,.,.
CC(C)(C)OC(=O)N1CCC(c2c(C(=O)NCc3ccccn3)cnn2-c2ccccc2)CC1,.,11.4%,.,i,.,i
O=C(NCCCN1CCOCC1)c1ccc(Sc2ccccc2Cl)c([N+](=O)[O-])c1,?,-28.9%,-1.6%,13µM*,?,?
CCC(=O)Nc1cccc(-c2cn3ccccc3n2)c1,-8.6%,-5.1%,-3.3%,i,3.5%,i
COc1cccc(Cl)c1NC(=O)N1CCc2c([nH]c3ccccc23)C1C(F)(F)F (centres undefined),?,6.5%,-1.0%,i,5.8µM*,i
COc1ccc(C2=NOC(C(=O)NC3CCCCC3)C2)cc1OC (centres undefined),-8.9%,-1.5%,.,16.4µM*,-2.2%,i
CC(=O)NC(CC(C)C)C(=O)NC(Cc1ccccc1)C(=O)CCl (centres undefined),17.4%,-10.0%,-1.6%,i,8.2µM*,i
O=[N+]([O-])c1cccnc1N/N=C/c1ccccc1O,0.82µM*,-1.2%,1.3%,?,-4.3%,1.84µM*
O=C(Nc1ccc(Cl)cc1Cl)[C@@H]1CC=C[C@@H]2CCN(Cc3ccccc3)C(=O)[C@@H]21,.,.,.,?,.,i
CCc1cccc(NC(=O)CN2C(=O)COc3ccc(S(=O)(=O)Nc4ccccc4)cc32)c1,.,23.0%,.,i,.,i
SMILES,SW480 rerep,RGS4 inhibitor,PTAP TSG101 blk,KB-V1 cytotox,MCF10A rerep,KB-3-1 cytotox
CCOc1ccc(S(=O)(=O)NCc2cccn2Cc2cccc(C)c2)cc1,.,14.9%,.,i,.,i
CCOc1ccc(/C=C/C(=O)Oc2ccc(OC)cc2)cc1,14.6µM*,7.4%,-4.4%,?,5.1%,i
Cc1ccc(-c2nc(CSc3nc4ccccc4c(=O)n3C)cs2)cc1,-3.9%,-5.3%,0.0%,11.6µM*,?,?
Cc1nn(-c2ccccc2)c(C)c1NC(=O)COc1ccccc1C#N,.,.,.,i,.,i
CC(=O)Nc1ccc(N2C(C(C)=O)=NN(c3ccccc3)C2c2cccs2)cc1 (centres undefined),3.8%,6.1%,-9.2%,?,?,i
COc1ccc2c(C)c(CC(=O)N3CCN(C(=O)C4COc5ccccc5O4)CC3)c(=O)oc2c1C (centres undefined),16.4µM*,-62.3%[56.9 µM],-2.1%,i,?,i
O=C1C(Cl)=C(NCCc2ccccc2)C(=O)N1CCc1ccccc1,-4.0%[9.22 µM],7.7%,-3.0%,i,?,i
CC(=O)Nc1ccc(S(=O)(=O)N(Cc2ccccc2)Cc2ccccc2)cc1,.,-2.2%,.,.,.,.
CNCCN(C)c1nc(-c2cccs2)nc2ccccc12,.,18.1%,.,.,.,.
CC(C)CC(=O)NC(NC(=S)Nc1sc2c(c1C#N)CCCC2)C(Cl)(Cl)Cl (centres undefined),1.5%,?,-9.5%,i,16.4µM*,?
COc1ccccc1CNC(=O)CCCN1C(=O)CSc2c1c(C)nn2-c1ccccc1,.,-13.9%,.,i,.,i
Cn1c(-c2c(N)n(CCc3ccccc3)c3nc4ccccc4nc23)nc2ccccc21,8.2µM*,-4.7%,-3.0%,14.6µM*,?,?
O=C(Cc1ccc(-n2cccc2)cc1)NCc1ccccc1Cl,18.4µM*,-0.2%,2.1%,i,4.11µM*,?
CSc1ccc(C(=O)/C=C/c2ccc(N)cc2)cc1,?,-9.7%,-4.7%,?,23.1µM*,?
CC1=Nc2ccccc2/C1=C/c1sc(=N)n(-c2nccs2)c1O,10.8%[9.22 µM],-21.8%,23.6%,i,?,7.31µM*
C=CCN1C(=O)CSc2ccc(C(=O)NCc3ccco3)cc21,-3.4%,-19.6%,-8.7%,i,10.4%,i
CN(C)CCCNC(=O)c1ccc(CN(c2ccccc2)S(C)(=O)=O)cc1,-2.5%[9.22 µM],7.3%,-2.7%,i,?,i
COc1cccc(C(=O)/C=C/Nc2ccc(S(=O)(=O)Nc3cccc(C(C)=O)c3)cc2)c1,20.6µM*,-28.2%,1.8%,?,10.3µM*,i
CCOC(=O)c1csc(NC(=O)c2ccc(S(=O)(=O)N(C)C)cc2)n1,0.7%,-14.2%,-2.9%,20.6µM*,-5.6%,i
O=C(CSc1ccccc1)Nc1nc2ccccc2[nH]1,?,4.9%,-1.0%,?,?,14.6µM*
